biological target: APLNR; experiment: pooled miR-30 sensor sort-seq; sequence = guide strand; conditions: shRNA
Also: reference of the scale not given here.

| Sequence | sensor-assay potency score (higher = more potent) |
| --- | --- |
| TGGAGCACTAATTATCTGCTGA | -0.596 |
| TTGACGTAGCTGATGCAGGTGC | 0.046 |
| TAGCACTGCACCTTAGTGGTGT | 0.437 |
| TTTGAGGACAGCTCTGGGCAGA | -0.516 |
| TTATCTGCTGACACACAGCCCA | -0.574 |
| TATCTAGTCAGTGTCATGGTGC | -0.323 |
| TAATTATCTGCTGACACACAGC | -0.776 |
| TAGCAATGAAGATATCAGCTGA | 0.487 |

biological target: APOA1; experiment: as above; conditions: shRNA

| Sequence | sensor-assay potency score (higher = more potent) |
| --- | --- |
| TAGGTTTAGCTGTTTTCCCAAG | -1.2 |
| TACTCGGCCAGTCTGGCGCCGC | -0.96 |
| TTGTCAAGGAGCTTTAGGTTTA | -0.808 |
| TTAGCTGTTTTCCCAAGGCGGA | -1.3 |
| TAGCTGTTTTCCCAAGGCGGAG | -1.51 |
| TGGGACACATAGTCTCTGCCGC | -0.692 |
| TCTTGCTGCCAGAAATGCCGAG | -0.701 |
| TTGGCCTTCTCGCTGAGCGTGC | -0.4 |
| TTCTTCTGGAAGTCGTCCAGGT | -0.431 |
| TTTAGCTGTTTTCCCAAGGCGG | -0.584 |
| TTGCAGCTCGTGCAGCTTCTGG | -1.14 |
| TTAGGTTTAGCTGTTTTCCCAA | 0.243 |
| TTGGAGCTCTGCGCGCAGCGGC | -1.17 |
| AACTGGGACACATAGTCTCTGC | -0.955 |
| TGTCTTTGAGCACATCCACGTA | -1.2 |
| TCAGCTTCTCTTGCAGCTCGTG | -1.07 |
| TTCTCTTGCAGCTCGTGCAGCT | -0.213 |
| TTGAGCACATCCACGTACACAG | -0.115 |
| TCGCGCAGCTTGCTGAAGGTGG | -0.684 |
| TTTGAGCACATCCACGTACACA | -1.01 |
| TAGAGCTCCATCTCCTCCTGCC | 0.375 |

biological target: APOA4; experiment: as above; conditions: shRNA

| Sequence | sensor-assay potency score (higher = more potent) |
| --- | --- |
| TTGGCCTTGAGCTCGTCGGCGT | -0.576 |
| TTCTGGTCGATCTTGGCCTTGA | -0.621 |
| TTCTTCTGCAGGTCACCTGCGT | -0.176 |
| TTCTTCTTCATCTGGAAGGTCA | -0.417 |
| TTTCTGGAGATGTTCCACGGCC | -0.87 |
| TCGGCGTTCTTCTTCATCTGGA | -0.527 |
| TCTTTCTCCTTGAAGGTGCTGA | 0.0406 |
| TTCTCCTTGAAGGTGCTGAAGA | -1.33 |
| TTGAGCTCCTCCACGTTCTGGT | 0.494 |
| TCGGAACTCCTCCACCTGCTGG | -1.28 |
| TCCACGTTCTGGTCGATCTTGG | -1.41 |
